Among the data in PubChem BioAssay (NCI) are growth values, retold here.

What all share (assay): NCI-60 one-dose screen, 48 h (100 = growth as untreated, 0 = no growth, -100 = all killed)
One assay has as its system HT29 colon. The following applies: 10 µM unless noted.
The subject of a further assay is SNB-75 CNS. The following applies: 10 µM unless noted.
A further assay relates to SNB-19 CNS. The following applies: 10 µM unless noted.
For a further assay, the system named is U251 CNS. The following applies: 10 µM unless noted.
For a further assay, the system named is PC-3 prostate. As to conditions: 10 µM unless noted.
The test system of another assay is SK-MEL-5 melanoma. As to conditions: 10 µM unless noted.
The test system of a further assay is UACC-62 melanoma. As to conditions: 10 µM unless noted.
Another assay relates to LOX IMVI melanoma. As to conditions: 10 µM unless noted.
For another assay, the system named is SK-MEL-28 melanoma. The following applies: 10 µM unless noted.
The test system of another assay is SK-MEL-2 melanoma. As to conditions: 10 µM.
In another assay the test system is EKVX NSCLC. The following applies: 10 µM unless noted.
For another assay, the system named is SN12C renal. The following applies: 10 µM unless noted.
For a further assay, the system named is UO-31 renal. As to conditions: 10 µM unless noted.
For the next assay, the system named is TK-10 renal. The following applies: 10 µM unless noted.
Another assay concerns ACHN renal. The following applies: 10 µM unless noted.
A further assay deals with CAKI-1 renal. The following applies: 10 µM unless noted.
The next assay has as its system CCRF-CEM leukemia. As to conditions: 10 µM unless noted.
The test system of another assay is MOLT-4 leukemia. As to conditions: 10 µM unless noted.
The test system of a further assay is A498 renal. As to conditions: 10 µM unless noted.

The panel holds about 83,000 compounds, 20% with a hit somewhere; the sample as a whole holds those more often.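 Negative percent growth values reflect cell death: -40 means 40% of the cells present at the start died, and -100 means all died.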 Values without a mark were called inactive. The source made the active and inactive calls. The calls were made as follows: active = growth percent below 10; inactive = the rest.

Turning to `COc1ccc(OC)c(NC2=C(SCCc3ccccc3)C(=O)c3ccccc3C2=O)c1`, the growth in the assay on HT29 colon was 106%; in the assay with SNB-75 CNS, 78%; with SNB-19 CNS it was 82.2%; with U251 CNS, 77%; in the assay on PC-3 prostate, 64.7%; with SK-MEL-5 melanoma it was 80.9%. For the same compound, the growth in the assay with UACC-62 melanoma was 62.1%; with LOX IMVI melanoma it was 66.4%; with SK-MEL-28 melanoma, 108%; in the assay on SK-MEL-2 melanoma it was 73.2%; with EKVX NSCLC, 77.3%; with SN12C renal, 91.2%. For the same compound, the growth with UO-31 renal was 61.6%; in the assay with TK-10 renal, 110%; with ACHN renal, 77.2%; in the assay on CAKI-1 renal, 63.7%; in the assay on CCRF-CEM leukemia, 122%; with MOLT-4 leukemia, 80.4%.
On to `CCc1nc2ccc(Cc3ccc(C(=O)NO)cc3)cc2c(=O)n1CCc1ccccc1`, for which the growth is -40.8% (active) in the assay on HT29 colon; -20.8% (active) in the assay on SNB-75 CNS; -44.9% (active) in the assay on SNB-19 CNS; -71.4% (active) in the assay on U251 CNS; -66.5% (active) with PC-3 prostate; -65.6% (active) in the assay on SK-MEL-5 melanoma. Besides, the growth was -57.7% (active) with UACC-62 melanoma; -76.2% (active) in the assay on LOX IMVI melanoma; -36% (active) in the assay on SK-MEL-28 melanoma; -33.4% (active) in the assay on SK-MEL-2 melanoma; -23.3% (active) in the assay on EKVX NSCLC; -20.5% (active) in the assay on SN12C renal. In addition, the growth in the assay with UO-31 renal was -63.4% (active); with TK-10 renal, -29.7% (active); in the assay on ACHN renal, -35.3% (active); with CAKI-1 renal, -37% (active); in the assay on A498 renal, -75.9% (active); in the assay on CCRF-CEM leukemia, 2.95% (active). Moreover, in the assay on MOLT-4 leukemia, the growth was -18.7% (active).
For `Cc1c(Cn2c(C)nc3c(C(=O)O)cc(N4CCOCC4)cc32)cccc1C(F)(F)F`, the growth in the assay on HT29 colon is 69.5%; in the assay on SNB-75 CNS, 61.3%; in the assay with SNB-19 CNS, 118%; in the assay with PC-3 prostate it was 68.2%; with SK-MEL-5 melanoma it was 104%; in the assay on UACC-62 melanoma, 65.5%. For the same compound, the growth in the assay with LOX IMVI melanoma is 101%; with SK-MEL-28 melanoma it was 80.9%; in the assay on EKVX NSCLC, 101%; in the assay on SN12C renal it was 95.7%; in the assay with UO-31 renal it was 47%; with TK-10 renal, 84.1%. The growth with ACHN renal was 77.1%; in the assay on CAKI-1 renal, 91.7%; in the assay with A498 renal, -17% (active); with CCRF-CEM leukemia, 79.6%; in the assay on MOLT-4 leukemia, 60.2%.
On to `CN1CCN(c2ccc(OC(F)(F)F)c(Nc3ncc4c(n3)-c3c(c(C(N)=O)nn3CCO)CC4)c2)CC1`, for which the growth is 10.3% with HT29 colon; 7.72% (active) in the assay on SNB-75 CNS; 23.4% in the assay on SNB-19 CNS; 25.4% with U251 CNS; 36.8% in the assay on PC-3 prostate; 23.4% in the assay with SK-MEL-5 melanoma. Further, the growth with UACC-62 melanoma is 35.9%; in the assay with LOX IMVI melanoma it was 25.6%; in the assay with SK-MEL-28 melanoma, 88.7%; with EKVX NSCLC it was 35.7%; in the assay with SN12C renal it was 25.9%; with UO-31 renal it was 35.3%. The growth in the assay with TK-10 renal was 53.5%; in the assay on ACHN renal, 37.1%; with CAKI-1 renal it was 28.4%; with A498 renal, -5.99% (active); in the assay with CCRF-CEM leukemia, 18.2%.
With `Cn1cc(-c2ccc(F)c(C(F)(F)F)c2)nc1C1CCN(c2ncnc3[nH]ncc23)CC1`, the growth is 60.8% in the assay with HT29 colon; -15% (active) in the assay on SNB-75 CNS; 52.5% in the assay with SNB-19 CNS; 71% with PC-3 prostate; 95.1% in the assay with SK-MEL-5 melanoma; 75.7% with UACC-62 melanoma. For the same compound, the growth with LOX IMVI melanoma is 69.4%; in the assay on SK-MEL-28 melanoma it was 86.2%; in the assay with EKVX NSCLC it was 88%; in the assay on SN12C renal it was 63.7%; in the assay with UO-31 renal, 63.8%; with TK-10 renal, 66.6%. For the same compound, the growth in the assay with ACHN renal is 73.4%; in the assay with CAKI-1 renal, 62.2%; in the assay on A498 renal, 66.5%; in the assay on CCRF-CEM leukemia, 72.4%; in the assay with MOLT-4 leukemia, 65.5%.
Consider `Ic1ccccc1-c1ccccc1`, for which the growth was 114% with HT29 colon; 95.3% in the assay with SNB-75 CNS; 101% in the assay on SNB-19 CNS; 105% with U251 CNS; 99.9% with PC-3 prostate; 111% with SK-MEL-5 melanoma. The growth in the assay on UACC-62 melanoma was 100%; in the assay with LOX IMVI melanoma, 103%; with SK-MEL-28 melanoma it was 113%; with EKVX NSCLC, 120%; in the assay on SN12C renal, 101%; in the assay on TK-10 renal, 106%. Further, the growth is 109% in the assay with ACHN renal; 111% with CAKI-1 renal; 89.8% with A498 renal; 90.1% in the assay with CCRF-CEM leukemia; 101% with MOLT-4 leukemia.
On to `NC(=O)c1n[nH]n2c1nc(=O)c1c3c(sc12)CCCC3`, for which the growth in the assay on HT29 colon was 106%; in the assay with SNB-75 CNS, 102%; in the assay on SNB-19 CNS, 104%; with U251 CNS, 97%; in the assay with PC-3 prostate, 85.3%; in the assay with SK-MEL-5 melanoma, -31.5% (active). Further, the growth was 103% in the assay on UACC-62 melanoma; 99.3% with LOX IMVI melanoma; 120% in the assay on SK-MEL-28 melanoma; 106% in the assay on SK-MEL-2 melanoma; 101% in the assay with EKVX NSCLC; 101% with SN12C renal. For the same compound, the growth in the assay with UO-31 renal is 84.4%; in the assay with TK-10 renal it was 106%; with ACHN renal, 111%; with A498 renal it was 115%; with CCRF-CEM leukemia it was 84.2%; in the assay with MOLT-4 leukemia, 100%.
Consider `O=C(c1ccc(/C=C/c2n[nH]c3ccccc23)cc1)N1CCNCC1`, for which the growth was 13.5% in the assay with HT29 colon; 0.841% (active) with SNB-75 CNS; 68.7% with SNB-19 CNS; 58.9% in the assay on U251 CNS; 38.3% in the assay with PC-3 prostate; 53.1% in the assay on SK-MEL-5 melanoma. Further, the growth in the assay with UACC-62 melanoma is 48.7%; with LOX IMVI melanoma it was 5.66% (active); in the assay with SK-MEL-28 melanoma it was 46.2%; in the assay with EKVX NSCLC, 71%; with SN12C renal, 22.5%; in the assay with UO-31 renal, -7.82% (active). The growth in the assay on TK-10 renal is 53%; with ACHN renal, 36.5%; in the assay with A498 renal, 37.9%; with CCRF-CEM leukemia it was 53.2%; in the assay with MOLT-4 leukemia, 19.9%.
